Among the test systems are DU-145 prostate; K-562 leukemia; MALME-3M melanoma; MDA-MB-231 breast; RXF 393 renal; SF-268 CNS; SF-295 CNS; SF-539 CNS; UACC-257 melanoma; M14 melanoma.
Common to all, as to assay: NCI-60 one-dose screen, 48 h (100 = growth as untreated, 0 = no growth, -100 = all killed)
What all share (conditions): 10 µM unless noted

About 83,000 compounds went through this panel and 20% of them were active in at least one assay; those are over-represented in the sample as a whole.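 Treatment: one concentration, 48 hours, 96-well format. Scoring: percent growth, with anything below 10 considered active.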 Values without a mark were called inactive. The source made the active and inactive calls.

With `CC1(C)CC(O)CCCCCCOc2c(CN)cccc2NC(=O)c2nc(cnc2N)-c2ccc(cc2)S1(=O)=O` (stereo not given), the growth is 15.1% in the assay with DU-145 prostate; -26.3% (active) in the assay on K-562 leukemia; -71.5% (active) in the assay on MALME-3M melanoma; 39.8% in the assay with MDA-MB-231 breast; 19.6% in the assay with RXF 393 renal; 26.1% in the assay on SF-268 CNS. Also, the growth is 21.3% in the assay with SF-295 CNS, -60.5% (active) in the assay with SF-539 CNS, 21.9% in the assay with UACC-257 melanoma and -72.7% (active) with M14 melanoma.

`CCOC(=O)Oc1c(OC)cc(C(=O)c2ccc(OC)c(OC(=O)CCl)c2OC)cc1OC`: the growth was 12.5% in the assay on DU-145 prostate; 10.4% in the assay with K-562 leukemia; 50.8% with MALME-3M melanoma; 33% in the assay on MDA-MB-231 breast; -17.9% (active) in the assay with RXF 393 renal; 43.8% with SF-268 CNS. Moreover, the growth with SF-295 CNS is 20.7%; with SF-539 CNS it was -16.9% (active); in the assay on UACC-257 melanoma, 48.5%; in the assay on M14 melanoma, -15% (active).

As for `COc1cc(OC)cc(C(=O)C[n+]2cccc3cc[nH]c32)c1`, the growth was 115% in the assay on DU-145 prostate; 98% in the assay on K-562 leukemia; 99.1% in the assay with MALME-3M melanoma; 98.4% in the assay with MDA-MB-231 breast; 83.8% in the assay on RXF 393 renal; 97% in the assay with SF-268 CNS. In addition, the growth in the assay with SF-295 CNS was 101%; in the assay with SF-539 CNS it was 101%; with UACC-257 melanoma it was -43.7% (active); in the assay on M14 melanoma it was 96.3%.

As to `Cc1ccc(-c2[nH][nH]c(=O)c2-c2nc3ccccc3s2)cc1`, the growth with DU-145 prostate is 111%; with K-562 leukemia it was 100%; in the assay with MALME-3M melanoma it was 96.5%; with MDA-MB-231 breast it was 99.1%; in the assay with RXF 393 renal it was 101%; with SF-268 CNS, 103%. Moreover, the growth is 101% with SF-295 CNS, 100% in the assay on SF-539 CNS, 104% with UACC-257 melanoma and 98.1% in the assay on M14 melanoma.

As to `O=C(/C=C/c1ccc[nH]1)c1ccc(-n2ccc(C(F)(F)F)n2)c(F)c1`, the growth was 99.8% in the assay on DU-145 prostate; 77.4% in the assay on K-562 leukemia; 84.6% in the assay with MALME-3M melanoma; 87.1% in the assay with MDA-MB-231 breast; 91.1% in the assay on RXF 393 renal; 93.6% with SF-268 CNS. Also, the growth with SF-295 CNS was 90.2%; with SF-539 CNS, 69.7%; in the assay with UACC-257 melanoma it was 99.7%; in the assay with M14 melanoma it was 94.3%.

With `Cc1ccc(/C=N/NC(=O)CSc2nc3ccccc3c(=O)n2Cc2ccc(S(N)(=O)=O)cc2)cc1`, the growth with DU-145 prostate is 105%; with K-562 leukemia, 63.3%; in the assay on MALME-3M melanoma, 97%; with MDA-MB-231 breast, 89.7%; in the assay with RXF 393 renal, 86.8%; in the assay on SF-268 CNS, 78.2%. Further, the growth was 95% in the assay with SF-295 CNS, 102% with SF-539 CNS, 96.4% in the assay with UACC-257 melanoma and 98.1% in the assay with M14 melanoma.

As to `CCOC(=O)c1nc2c3ccccc3ccn2c1C(=O)OCC`, the growth in the assay on DU-145 prostate is 92.1%; in the assay on K-562 leukemia it was 99.1%; in the assay on MALME-3M melanoma, 103%; in the assay with MDA-MB-231 breast, 98.2%; with RXF 393 renal, 103%; in the assay on SF-268 CNS, 89%. The growth in the assay on SF-295 CNS is 104%; with SF-539 CNS it was 99.9%; in the assay with UACC-257 melanoma it was 126%; in the assay with M14 melanoma it was 121%.

For `O=S(=O)(NCCNc1nccc(-c2c(-c3cccc(O)c3)nc3occn23)n1)c1cccc(F)c1`, the growth is 104% in the assay on DU-145 prostate; 70.8% with K-562 leukemia; 4.35% (active) in the assay with MALME-3M melanoma; 69.4% with MDA-MB-231 breast; 91.6% in the assay with RXF 393 renal; 93.1% in the assay on SF-268 CNS. Also, the growth in the assay with SF-295 CNS was 106%; in the assay with SF-539 CNS, 111%; in the assay with UACC-257 melanoma, 39.7%; in the assay on M14 melanoma, 35.9%.

`[O-][n+]1c(Cl)cc(Cl)c2ccccc21`: the growth is 113% with DU-145 prostate; 85.2% in the assay with K-562 leukemia; 107% in the assay with MALME-3M melanoma; 100% in the assay with MDA-MB-231 breast; 153% with RXF 393 renal; 96.7% in the assay with SF-268 CNS. In addition, the growth with SF-295 CNS is 103%; with SF-539 CNS it was 125%; in the assay with UACC-257 melanoma it was 102%; in the assay with M14 melanoma, 100%.

Regarding `CC(C)(C)c1cc(/C=N/NC(=O)c2ccccc2NC(=O)c2cccs2)c(O)c(C(C)(C)C)c1`, the growth in the assay with DU-145 prostate is 32.5%; in the assay with K-562 leukemia, 13.1%; with MALME-3M melanoma, 49.6%; in the assay on MDA-MB-231 breast, 44.3%; in the assay with RXF 393 renal it was 64.6%; in the assay on SF-268 CNS it was 24.6%. Also, the growth in the assay on SF-295 CNS was 40%; in the assay on SF-539 CNS it was 51.7%; with UACC-257 melanoma, 38.6%; with M14 melanoma it was 27.6%.

Turning to `COC(=O)C1=C(C(=O)ON)C2C=CC1(C(Cc1ccccc1)Nc1ccccc1)O2` (stereo not given), the growth in the assay with DU-145 prostate was 73.9%; with K-562 leukemia, -1.55% (active); with MALME-3M melanoma, -74% (active); with MDA-MB-231 breast it was 103%; with RXF 393 renal, 92.1%; in the assay with SF-268 CNS, 95%. For the same molecule, the growth in the assay with SF-295 CNS is 103%; with SF-539 CNS, 90%; in the assay with UACC-257 melanoma it was 87.8%; with M14 melanoma it was 76.3%.

Turning to `COc1ccc2c(c1)C(=O)CC(c1ccccc1OC)O2` (stereo not given), the growth with DU-145 prostate is 103%; with K-562 leukemia, 101%; with MALME-3M melanoma, 102%; in the assay with MDA-MB-231 breast it was 86.8%; with RXF 393 renal, 106%; in the assay on SF-268 CNS, 96.6%. Moreover, the growth with SF-295 CNS was 101%; in the assay on SF-539 CNS it was 96.6%; with UACC-257 melanoma it was 101%; in the assay on M14 melanoma it was 106%.

`O=C(CCN1CCCC1)Nc1ccc2c(NCc3ccccc3)c3ccccc3nc2c1`: the growth was -25% (active) with DU-145 prostate; -14.3% (active) in the assay with K-562 leukemia; -18.5% (active) in the assay on MALME-3M melanoma; -14.9% (active) in the assay with MDA-MB-231 breast; -16% (active) with RXF 393 renal; -2.23% (active) with SF-268 CNS. Further, the growth in the assay with SF-295 CNS is 15.5%; in the assay with SF-539 CNS, 5.91% (active); with UACC-257 melanoma, 1.08% (active); with M14 melanoma, 7.61% (active).

`NNC(=O)c1ccc(-n2nc(-c3ccccc3)c3ccccc32)cc1`: the growth is 79.7% with DU-145 prostate; 84.1% in the assay with K-562 leukemia; 90.2% in the assay with MALME-3M melanoma; 63.9% with MDA-MB-231 breast; 61.7% with RXF 393 renal; 64% with SF-268 CNS. The growth in the assay on SF-295 CNS is 75.2%; in the assay with SF-539 CNS, 82.8%; with UACC-257 melanoma, 99.5%; in the assay with M14 melanoma, 77%.
